{
  "source": "PubChem BioAssay AID463173",
  "about": "(ICCB-Longwood Screening Facility, Harvard Medical School, 2010)",
  "note": "In all, about 52,000 compounds went through this assay and about 1,700 (3.3%) were called active. Cut-off read from the data, not from the text of the source: active = survival mostly below about 52% (no sharp cut-off); inactive = mostly above about 56%. Shown is part of a subset that was picked to be rich in actives.",
  "data": [
    {"tested_on": "Wild type", "experiment": "S. aureus survival, RN4220 and DeltatarO strains – OD600, teichoic acid synthesis inhibitors, primary screen (AID 463173)", "conditions": "S. aureus RN4220 wild type/DeltatarO growth, OD600, 18 h, stronger effect = lower value, screened at 18.75 µg/mL (by protocol)", "values": [
      {"smiles": "COC(=O)c1ccc(Cn2nnc3sc4c(c3c2=O)CCCC4)cc1", "survival": "77% (inactive)"},
      {"smiles": "CCc1ccccc1NC(=O)CC1NCCNC1=O", "note": "(stereo not given)", "survival": "87% (inactive)"},
      {"smiles": "Cc1cccc(C(=O)Nc2ccc(OCc3cc(=O)n4ccc(C)cc4n3)cc2)c1", "survival": "55% (inactive)"},
      {"smiles": "COC(=O)c1sc2cccc(F)c2c1S(=O)(=O)N1CCN(c2ccccc2OC)CC1", "survival": "47% (inactive)"},
      {"smiles": "Cc1ccc(CNC(=O)C2CCCCN2S(=O)(=O)c2ccc(F)cc2)cc1", "note": "(stereo not given)", "survival": "91% (inactive)"},
      {"smiles": "C=Cc1ccc(Cn2c(=O)cc(C)c3c(C)nn(C)c32)cc1", "survival": "0% (active)"},
      {"smiles": "O=C(CCc1cn(Cc2ccccc2F)c2ccccc12)NCc1ccc(Cl)cc1", "survival": "81% (inactive)"},
      {"smiles": "CCOc1cc(C(=O)NCc2nc(-c3cccc(C)c3)no2)cc(OCC)c1OCC", "survival": "89% (inactive)"},
      {"smiles": "CCOC(=O)c1c(C)n(-c2ccccc2)c2ccc(OC(=O)c3ccccc3)cc12", "survival": "0% (active)"},
      {"smiles": "CC(C)c1ccc(C2c3c(-c4ccccc4O)n[nH]c3C(=O)N2CCc2ccccc2)cc1", "note": "(stereo not given)", "survival": "64% (inactive)"},
      {"smiles": "COc1ccccc1NC(=O)C1=C(C)Nc2nc(SCc3ccccc3)nn2C1c1ccncc1", "note": "(stereo not given)", "survival": "83% (inactive)"},
      {"smiles": "CCOc1ccc(-c2cnc(NCc3cccc(Cl)c3)n2C)cc1", "survival": "52% (inactive)"},
      {"smiles": "Cc1ccccc1CCNC(=O)c1ccc2c(c1)c(C)c(C)n2Cc1ccccc1", "survival": "124% (inactive)"},
      {"smiles": "CCn1c(CC(=O)Nc2ccccc2)n[nH]c1=S", "survival": "107% (inactive)"},
      {"smiles": "CCOC(=O)N1CCc2c(sc(NCc3sccc3C)c2C(=O)Nc2cc(OC)ccc2OC)C1", "survival": "65% (inactive)"},
      {"smiles": "CCOC(=O)c1c(S(=O)(=O)NCC(=O)N2CCN(c3ccccc3)CC2)c(C)n(C)c1C", "survival": "112% (inactive)"},
      {"smiles": "COc1ccc(C2C=C(c3ccccc3)Nc3nc(NS(=O)(=O)c4ccccc4)nn32)cc1", "note": "(stereo not given)", "survival": "29% (inactive)"},
      {"smiles": "COc1cccc(CNC(=O)CN2C(=O)COc3ccc(S(=O)(=O)N4CCCCC4)cc32)c1", "survival": "100% (inactive)"},
      {"smiles": "CCNc1cc(N2CCN(C3CCCCC3)CC2)c2noc3c2c1C(=O)c1ccccc1-3", "survival": "84% (inactive)"},
      {"smiles": "O=C(NCCc1ccc(Cl)cc1)c1nc(-c2cccc(F)c2)n2c1CCCCC2", "survival": "140% (inactive)"},
      {"smiles": "COc1ccc2oc(=O)c(C(=O)Nc3cccc(C(=O)O)c3)cc2c1", "survival": "68% (inactive)"},
      {"smiles": "CCOC(=O)c1cnc2ccc(OCC)cc2c1N1CCN(c2ccccc2F)CC1", "survival": "-12% (active)"},
      {"smiles": "Cc1c(CCC(=O)N2CCCCC2)c(=O)oc2cc3occ(C(C)(C)C)c3cc12", "survival": "74% (inactive)"},
      {"smiles": "CCOC(=O)c1c(NC(=O)C(C)Oc2ccccc2F)sc(C(C)=O)c1C", "note": "(stereo not given)", "survival": "65% (inactive)"},
      {"smiles": "COC(=O)CSc1nc(-c2ccc(F)cc2)cc(C(F)(F)F)n1", "survival": "123% (inactive)"},
      {"smiles": "COC(=O)c1c(NC(=O)CCCOc2ccc(C(C)(C)C)cc2)sc2c1C(C(=O)OC)CC2", "note": "(stereo not given)", "survival": "-2% (active)"},
      {"smiles": "Cc1cccc(C(=O)Nc2ccccc2OCc2cc(=O)n3c(C)csc3n2)c1", "survival": "90% (inactive)"},
      {"smiles": "CCCNC(=O)c1ccc2c(c1)nc(C)n2-c1cccc(C)c1", "survival": "82% (inactive)"},
      {"smiles": "Cc1ccccc1NC(=O)CSc1ncc2c(n1)-c1ccccc1N(C)S2(=O)=O", "survival": "99% (inactive)"},
      {"smiles": "CCC(C(=O)Nc1cccc(C#N)c1)n1nc(-c2ccccc2)ccc1=O", "note": "(stereo not given)", "survival": "79% (inactive)"},
      {"smiles": "COc1ccc(C(=O)Nc2cccc(-c3cn4ccsc4n3)c2)cc1OC", "survival": "76% (inactive)"},
      {"smiles": "COc1cccc2cc(-c3cn4c(n3)sc3cc(F)ccc34)c(=O)oc12", "survival": "75% (inactive)"},
      {"smiles": "CCOCCc1nn2c(=O)cc(COC(=O)c3ccc(NC(=O)c4cccs4)cc3)nc2s1", "survival": "118% (inactive)"},
      {"smiles": "Cc1ccc(-n2ncc3c(N4CCN(Cc5ccccc5)CC4)ncnc32)cc1", "survival": "131% (inactive)"},
      {"smiles": "CCCSc1ncc(Cl)c(C(=O)N(Cc2ccccc2)c2ccc(OC)cc2)n1", "survival": "80% (inactive)"},
      {"smiles": "Cc1cn(C)c(CC(=O)N2CCN(c3ccc(F)cc3)CC2)c1C(=O)O", "survival": "133% (inactive)"},
      {"smiles": "COC(=O)c1cc(S(=O)(=O)NCC2CCN(Cc3cccc(F)c3)CC2)c[nH]1", "survival": "90% (inactive)"},
      {"smiles": "Cc1cccc2nc(-c3ccccn3)c(Nc3ccccc3)n12", "survival": "21% (active)"},
      {"smiles": "CC(C)N(Cc1nc(-c2ccc(Cl)cc2)no1)C(=O)c1ccc(C(C)(C)C)cc1", "survival": "0% (active)"},
      {"smiles": "O=C1NC(NS(=O)(=O)c2ccccc2)(C(F)(F)F)C(=O)N1c1ccc(F)cc1", "note": "(stereo not given)", "survival": "76% (inactive)"},
      {"smiles": "Cc1cc(C)cc(NC(=O)Cc2c(C(=O)O)c(C)cn2C)c1", "survival": "47% (inactive)"},
      {"smiles": "CC(C)c1ccc(C(=O)Nc2ccc(-c3nc4ccccc4s3)c(Cl)c2)cc1", "survival": "141% (inactive)"},
      {"smiles": "CCCCCN1C(C(=O)c2ccccc2)=C(NC(C)=O)c2ccccc2S1(=O)=O", "survival": "60% (inactive)"},
      {"smiles": "CC1CCCN(S(=O)(=O)c2cc3c4c(c2)CC(=O)N4CCC3)C1", "note": "(stereo not given)", "survival": "81% (inactive)"},
      {"smiles": "COc1cc(NC(=O)C2CCN(S(=O)(=O)c3c(C)noc3/C=C/c3ccccc3F)CC2)cc(OC)c1OC", "survival": "64% (inactive)"},
      {"smiles": "Cc1c(NC(=O)C(C)(C)Oc2ccc(Cl)cc2)cccc1-c1nc2ncccc2o1", "survival": "-3% (active)"},
      {"smiles": "CCCOc1ccc(OC(=O)c2sc3ncn(Cc4cccc(F)c4)c(=O)c3c2C)cc1", "survival": "56% (inactive)"},
      {"smiles": "CC(C)Cc1ccc(S(=O)(=O)Nc2cc3c(cc2N2CCOCC2)n(C)c(=O)c(=O)n3C)cc1", "survival": "63% (inactive)"},
      {"smiles": "Cc1ccc2onc(CC(=O)Nc3cccc(C(F)(F)F)c3)c2c1", "survival": "92% (inactive)"},
      {"smiles": "CCOC(=O)c1c(C(=O)CSc2ncc(-c3ccc(F)cc3)n2Cc2ccco2)sc2c1CCCC2", "survival": "116% (inactive)"},
      {"smiles": "CCCCN(CC)CCNC(=O)CCn1cnc2onc(-c3ccc(F)cc3)c2c1=O", "survival": "72% (inactive)"},
      {"smiles": "CCSc1oc(-c2cccs2)nc1S(=O)(=O)c1ccc(Br)cc1", "survival": "51% (inactive)"},
      {"smiles": "O=C(NCC(c1cccs1)S(=O)(=O)c1cccs1)c1c(F)cccc1F", "note": "(stereo not given)", "survival": "71% (inactive)"},
      {"smiles": "Cc1ccc2c(c1)c1c(c(=O)n(-c3ccccc3)c(=O)n1CC(=O)NCC1CCCO1)n2C", "note": "(stereo not given)", "survival": "72% (inactive)"},
      {"smiles": "COc1ccc(N2CCN(CCCNC(=O)Cn3c(-c4cccs4)cc4ccccc43)CC2)cc1", "survival": "86% (inactive)"},
      {"smiles": "Cn1c(=O)n(C)c2cc(N3CCOCC3)c(NS(=O)(=O)c3ccc(Cl)cc3)cc21", "survival": "93% (inactive)"},
      {"smiles": "CCOc1ccc(S(=O)(=O)n2nc(C)c(S(=O)(=O)N3CCCCC3)c2C)cc1", "survival": "67% (inactive)"},
      {"smiles": "CC(=O)c1ccc(NS(=O)(=O)c2ccc3[nH]c4c(c3c2)CCCC4)cc1", "survival": "84% (inactive)"},
      {"smiles": "Cc1oc(-c2ccc(Cl)cc2)nc1Cn1c(=O)cc(C)c2c(C)nn(-c3ccccc3)c21", "survival": "83% (inactive)"},
      {"smiles": "COc1ccc(OC)c(NC(=O)c2nc(S(=O)(=O)Cc3ccc(F)cc3)ncc2Cl)c1", "survival": "-3% (active)"},
      {"smiles": "CCN1c2ccccc2-c2nc(SCC(=O)NCc3ccc(C)cc3)ncc2S1(=O)=O", "survival": "79% (inactive)"},
      {"smiles": "Cc1ccc(C)c(Cn2nc(C)n3c(cc4cc(C)ccc43)c2=O)c1", "survival": "79% (inactive)"},
      {"smiles": "CC(C)(C)C(=O)NCC(c1ccc2c(c1)OCO2)N1CCOCC1", "note": "(stereo not given)", "survival": "-2% (active)"},
      {"smiles": "CCOC(=O)c1c(NC(=O)CCCOc2ccc(C(C)(C)C)cc2)sc2c1CCCC2", "survival": "9% (active)"},
      {"smiles": "Cc1cccc(-c2noc(-c3cccnc3NCc3ccccc3Cl)n2)c1", "survival": "79% (inactive)"},
      {"smiles": "N#Cc1c(-n2ncnc2-c2cccc(Br)c2)sc2c1CCCCC2", "survival": "45% (inactive)"},
      {"smiles": "CCCCN(CCCNC(=O)CN1N=C(c2ccccc2)CCC1=O)c1ccccc1", "survival": "72% (inactive)"},
      {"smiles": "Cc1ccc(Cn2c(CN3CCC(C(=O)O)CC3)cc3ccccc32)cc1", "survival": "82% (inactive)"},
      {"smiles": "COc1ccccc1NC(=O)CCn1nc(-c2ccccc2)c2ccccc2c1=O", "survival": "4% (active)"},
      {"smiles": "O=C(NCCSc1c(-c2ccc(Br)cc2)[nH]c2ccccc12)c1ccc(S(=O)(=O)N2CCOCC2)cc1", "survival": "84% (inactive)"},
      {"smiles": "CCc1nnc2c3ccccc3nc(N3CCN(c4cc(Cl)ccc4C)CC3)n12", "survival": "126% (inactive)"},
      {"smiles": "Cc1ccccc1CN1c2ccccc2S(=O)(=O)c2ccccc21", "survival": "73% (inactive)"},
      {"smiles": "COc1ccccc1CNC(=O)c1cccn1-c1nnc(N2CCCC2)s1", "survival": "81% (inactive)"},
      {"smiles": "Clc1ccc(CCNC(c2nnc(-c3ccccc3)o2)c2ccccc2Cl)cc1", "note": "(stereo not given)", "survival": "3% (active)"},
      {"smiles": "COc1ccc(NC(=O)CCc2nc3cccnc3n2-c2ccccc2)c(OC)c1", "survival": "68% (inactive)"},
      {"smiles": "COc1ccc(-c2nnc3n2N(C(C)=O)C(c2ccc(Cl)c(Cl)c2)=C(C(C)=O)S3)cc1", "survival": "-3% (active)"},
      {"smiles": "O=C(NCCCc1nc2ccccc2n1Cc1ccccc1F)c1ccco1", "survival": "92% (inactive)"},
      {"smiles": "CCc1cccc(C)c1NC(=O)CN1C(=O)C2(SCC(=O)N2c2cccc(F)c2)c2ccccc21", "note": "(stereo not given)", "survival": "136% (inactive)"},
      {"smiles": "CCC(C)NC(=O)Cn1c(=O)n(-c2cc(OC)cc(OC)c2)c(=O)c2ccccc21", "note": "(stereo not given)", "survival": "94% (inactive)"},
      {"smiles": "COc1cccc(-c2cc(C(=O)NCc3ccccc3)no2)c1", "survival": "85% (inactive)"},
      {"smiles": "COc1ccccc1CNc1nccn(-c2ccc(F)cc2)c1=O", "survival": "76% (inactive)"},
      {"smiles": "CCCCOC(=O)c1ccc(NC(=O)C2(c3cccs3)CCOCC2)cc1", "survival": "72% (inactive)"},
      {"smiles": "Cc1nn(-c2nc(-c3ccc(F)cc3)cc(C(F)(F)F)n2)c(C)c1Cl", "survival": "-2% (active)"},
      {"smiles": "CCOC(=O)c1cc(-c2ccccc2)n(CCC(=O)NCCc2ccccc2)c1C", "survival": "-2% (active)"},
      {"smiles": "COc1ccc(OC)c2sc(N3CCN(C(=O)C4CC4)CC3)nc12", "survival": "-6% (active)"},
      {"smiles": "Cc1ccc(NC(=O)c2ccc(CN3CC(=O)N4CCCCC4C3=O)cc2)cc1", "note": "(stereo not given)", "survival": "-6% (active)"},
      {"smiles": "CCN(CC)CCNC(=O)c1ccc(-n2c(-c3ccccc3)cc3c2CCCC3)cc1", "survival": "2% (active)"},
      {"smiles": "Cn1c(=O)c(=O)n(C)c2cc(NS(=O)(=O)c3ccc(Br)cc3)c(Cl)cc21", "survival": "65% (inactive)"},
      {"smiles": "COc1ccccc1-c1nnc(SCC(=O)OC(C)C)n1-c1ccccc1", "survival": "115% (inactive)"},
      {"smiles": "Cc1ccc(NC(=O)c2ccc(NC(=O)N3CCSc4ncccc43)cc2)c(C)c1", "survival": "82% (inactive)"},
      {"smiles": "CCSc1nc2c(c(=O)[nH]c(=O)n2C)n1CC(O)COc1ccc(Cl)cc1", "note": "(stereo not given)", "survival": "161% (inactive)"},
      {"smiles": "Cc1[nH]c(=O)[nH]c(=O)c1CSCC(=O)O", "survival": "108% (inactive)"},
      {"smiles": "COc1cc(Cn2c(=O)sc3ccccc32)ccc1OC(C)C", "survival": "41% (inactive)"},
      {"smiles": "Cc1ccc(CNc2ncnc3c2nnn3C)cc1", "survival": "49% (inactive)"},
      {"smiles": "CCCCOC(=O)c1ccc(NC(=O)c2cc(=O)c3ccccc3o2)cc1", "survival": "93% (inactive)"}
    ]}
  ]
}
